Test results as given in PubChem BioAssay (NCI).
About 83,000 compounds went through this panel and 20% of them were active in at least one assay; those are over-represented in the sample as a whole.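 48-hour exposure, single concentration, 96-well plates; percent growth endpoint where 0 means no net growth. Active: below 10.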 Active and inactive are the calls of the source.

Experiments:
Assay in all cases: NCI-60 one-dose screen, 48 h (100 = growth as untreated, 0 = no growth, -100 = all killed)
Conditions in all cases: 10 µM unless noted
NCI-H23 lung = system: NCI-H23 lung
NCI-H226 lung = system: NCI-H226 lung
NCI-H322M lung = system: NCI-H322M lung
HOP-62 NSCLC = system: HOP-62 NSCLC
NCI-H460 lung = system: NCI-H460 lung
HOP-92 NSCLC = system: HOP-92 NSCLC
NCI-H522 lung = system: NCI-H522 lung
A549/ATCC NSCLC = system: A549/ATCC NSCLC
786-0 renal = system: 786-0 renal
COLO 205 colon = system: COLO 205 colon
DU-145 prostate = system: DU-145 prostate
MALME-3M melanoma = system: MALME-3M melanoma
MDA-MB-231 breast = system: MDA-MB-231 breast
RXF 393 renal = system: RXF 393 renal
SF-268 CNS = system: SF-268 CNS
SF-295 CNS = system: SF-295 CNS
SF-539 CNS = system: SF-539 CNS
UACC-257 melanoma = system: UACC-257 melanoma
M14 melanoma = system: M14 melanoma

Measured: growth

CC(C)(C)OC(=O)N1CCN(CCn2cc(C(F)(F)F)c3c(Cl)ncnc32)CC1
inactive: NCI-H23 lung 44.8% | NCI-H226 lung 108% | NCI-H322M lung 96.2% | HOP-62 NSCLC 88.6% | NCI-H460 lung 59.3% | A549/ATCC NSCLC 96% | 786-0 renal 107% | COLO 205 colon 102% | DU-145 prostate 39.8% | MALME-3M melanoma 112% | MDA-MB-231 breast 57.9% | RXF 393 renal 47% | SF-268 CNS 69.5% | SF-295 CNS 99.6% | SF-539 CNS 97.3% | UACC-257 melanoma 85.4% | M14 melanoma 14%
active: HOP-92 NSCLC -23.1% | NCI-H522 lung -2.6%

CC1=C2C(=C[C@@](C)(CO)[C@@H]2OC(=O)N(C)CCN(C)C(=O)OC(C)(C)C)C(=O)[C@](C)(O)C12CC2
inactive: NCI-H23 lung 11.8% | NCI-H226 lung 106% | NCI-H322M lung 59.7% | NCI-H522 lung 57.7% | A549/ATCC NSCLC 10.4% | 786-0 renal 65.1% | COLO 205 colon 40.1% | MALME-3M melanoma 67.3% | MDA-MB-231 breast 48% | SF-539 CNS 57.9% | UACC-257 melanoma 100% | M14 melanoma 54.8%
active: HOP-62 NSCLC 9.97% | NCI-H460 lung 3.77% | HOP-92 NSCLC 8.11% | DU-145 prostate 8.82% | RXF 393 renal -57.3% | SF-268 CNS 4.84% | SF-295 CNS 5.06%

CCOc1cccc(Nc2nc(N)nc3[nH]c4ccc(O)cc4c23)c1
inactive: NCI-H23 lung 68.5% | NCI-H226 lung 79.5% | NCI-H322M lung 65.1% | HOP-62 NSCLC 61.7% | NCI-H460 lung 82% | HOP-92 NSCLC 25.9% | NCI-H522 lung 49.2% | A549/ATCC NSCLC 46.6% | 786-0 renal 52.8% | COLO 205 colon 96.9% | DU-145 prostate 49% | MALME-3M melanoma 96.9% | MDA-MB-231 breast 54.8% | RXF 393 renal 43% | SF-268 CNS 44.6% | SF-295 CNS 68.1% | SF-539 CNS 81.4% | UACC-257 melanoma 88.6% | M14 melanoma 75.3%

CN(C)c1ccc2cc(-c3nc4ccccc4s3)c(N)nc2c1
inactive: NCI-H23 lung 50.8% | NCI-H226 lung 119% | NCI-H322M lung 49.8% | HOP-62 NSCLC 40.3% | NCI-H460 lung 19.6% | HOP-92 NSCLC 85.1% | NCI-H522 lung 17% | A549/ATCC NSCLC 28.3% | 786-0 renal 35.3% | COLO 205 colon 84.1% | DU-145 prostate 40.8% | MALME-3M melanoma 83.4% | MDA-MB-231 breast 70.7% | RXF 393 renal 83.5% | SF-268 CNS 58.7% | SF-295 CNS 22.3% | SF-539 CNS 34% | UACC-257 melanoma 93.9% | M14 melanoma 50.9%

CCn1c(SC)nnc1-c1cc2c([nH]c3ccccc32)c(-c2cccc(O)c2)n1
active: NCI-H460 lung 9.54% | HOP-92 NSCLC -1.11% | NCI-H522 lung 5.8% | 786-0 renal 1.6% | RXF 393 renal -32.9% | SF-295 CNS -20.1% | SF-539 CNS -9.07%
inactive: NCI-H23 lung 39.8% | NCI-H226 lung 51.3% | NCI-H322M lung 50.1% | HOP-62 NSCLC 18.3% | A549/ATCC NSCLC 26.5% | COLO 205 colon 87.7% | DU-145 prostate 28.1% | MALME-3M melanoma 33.1% | MDA-MB-231 breast 23.1% | SF-268 CNS 32.4% | UACC-257 melanoma 57.4% | M14 melanoma 10.8%

CC(C)(C)OC(=O)N1CC(Cn2cc(C(F)(F)F)c3c(Cl)ncnc32)C1
active: NCI-H23 lung -68.9% | NCI-H322M lung -90.2% | HOP-62 NSCLC -83.7% | NCI-H460 lung -59% | HOP-92 NSCLC -64.5% | A549/ATCC NSCLC 5.78% | DU-145 prostate -100% | MDA-MB-231 breast 0.765% | RXF 393 renal -63.7% | SF-268 CNS -86.9% | UACC-257 melanoma -37.9% | M14 melanoma -87.4%
inactive: NCI-H226 lung 63.8% | NCI-H522 lung 39.9% | 786-0 renal 107% | COLO 205 colon 63.8% | MALME-3M melanoma 80.6% | SF-295 CNS 30.4% | SF-539 CNS 79.9%

O=C(c1ccccc1)[C@H]1[C@@H]2CCCN2[C@]2(C(=O)Nc3ccc(F)cc32)[C@]12C(=O)Nc1ccccc12
inactive: NCI-H23 lung 93.3% | NCI-H226 lung 79.3% | NCI-H322M lung 97% | HOP-62 NSCLC 86.8% | NCI-H460 lung 93.6% | HOP-92 NSCLC 54.9% | NCI-H522 lung 73.5% | A549/ATCC NSCLC 75.2% | 786-0 renal 87.7% | COLO 205 colon 93.8% | DU-145 prostate 94% | MALME-3M melanoma 125% | MDA-MB-231 breast 75.5% | RXF 393 renal 81.9% | SF-268 CNS 90.2% | SF-295 CNS 97.6% | SF-539 CNS 90.1% | UACC-257 melanoma 83.3% | M14 melanoma 85.2%

O=c1c(-c2ccc3c(c2)OCO3)coc2c(CO)c(O)ccc12
inactive: NCI-H23 lung 56.8% | NCI-H322M lung 16.6% | NCI-H522 lung 36.7% | A549/ATCC NSCLC 49.2% | 786-0 renal 23.6% | COLO 205 colon 113% | M14 melanoma 45%
active: NCI-H226 lung -35.6% | HOP-62 NSCLC -54.1% | NCI-H460 lung 9.52% | HOP-92 NSCLC -21.6% | DU-145 prostate -20.8% | MALME-3M melanoma -45.1% | MDA-MB-231 breast -33.6% | RXF 393 renal -84% | SF-268 CNS -43.3% | SF-295 CNS 3.29% | SF-539 CNS -9.82% | UACC-257 melanoma 9.01%
